We go through 36 molecules from PubChem BioAssay AID540358 (NMMLSC, 2011).

The structures appear in SMILES notation. Values joined by “and” are separate entries in the source; they are usually repeats but may differ in a detail not shown here. Identical values can stand only once. The whole screen tested about 1,100 compounds, of which about 260 (24%) were called active. A selection follows. A number with no mark means an inactive call.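 The calls were made as follows: active = surface receptor percent response at or below 58%, roughly 3 SD from nonfluorescent compounds; inactive = the rest.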

Beta-2 adrenergic receptor (Homo sapiens), sequence (P07550 whole entry, looked up): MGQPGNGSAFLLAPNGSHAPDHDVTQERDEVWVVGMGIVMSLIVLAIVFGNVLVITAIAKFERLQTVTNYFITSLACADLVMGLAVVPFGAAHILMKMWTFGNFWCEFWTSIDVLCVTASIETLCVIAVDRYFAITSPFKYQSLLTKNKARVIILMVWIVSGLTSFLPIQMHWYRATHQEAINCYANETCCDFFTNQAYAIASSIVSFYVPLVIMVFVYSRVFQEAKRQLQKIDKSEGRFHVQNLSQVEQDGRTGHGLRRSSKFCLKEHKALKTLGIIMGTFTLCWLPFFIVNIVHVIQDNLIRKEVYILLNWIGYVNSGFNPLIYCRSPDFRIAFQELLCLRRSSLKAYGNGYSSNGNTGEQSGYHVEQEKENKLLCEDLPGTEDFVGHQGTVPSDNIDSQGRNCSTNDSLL

This assay addresses Beta-2 adrenergic receptor (Homo sapiens) (UniProt P07550). In words: agonist-driven loss of surface beta2AR – cell-based, FAP fluorogen, flow cytometry, single point, cherry pick 1, confirmation (AID 540358). The conditions noted are these: Am2.2-beta2AR cells, at 10 µM, stronger effect = lower value.
Regarding `Cc1ccc(Sc2cc(N3CCOCC3)nc(-c3ccccc3)n2)cc1`, the percent response (surface receptor) was 22.9% (active).
For the molecule `CCOc1ccccc1N1C(=O)CC(Sc2nccc(C)n2)C1=O` (stereo unspecified), the percent response (surface receptor) was 106%.
For `CCCOc1ccc(C(=O)C(CCC(CNCC)C(=O)c2ccc(OCCC)cc2)CNCC)cc1` (stereo unspecified) the value was 61%; for `CCCN(CCc1ccccc1)C1CCc2c(O)cccc2C1` (stereo unspecified), 111%.
To `O=C(NCCCn1ccnc1)C1CCCN(S(=O)(=O)c2cc(Cl)ccc2Cl)C1` (stereo unspecified) belongs 17.8% (active); to `O=C(Nc1ccc2c(c1)OCCO2)C(c1ccc(F)cc1)N1CCCCC1` (stereo unspecified), 112%; to `COc1ccc(C(CCNCc2ccccc2F)c2ccc(F)cc2)cc1` (stereo unspecified), 109%.
Consider `O=C(C1CCN(c2nnc(-n3cccc3)s2)CC1)N1CCc2ccccc2C1`, for which the percent response (surface receptor) was 146%.
With `CCN1CCC2(CC1)N=C(c1ccc(F)cc1)C(=S)N2C(=O)c1ccc(C)cc1`, the percent response (surface receptor) is 92.8%.
For `CCCCCCCCCCOC(=O)Cn1c(COc2ccc(C)cc2)[n+](C)c2ccccc21` the value was 108%; for `CCOc1ccc(NC(=O)COc2ccc(S(=O)(=O)N3CCCC3)cc2)cc1`, 104%; for `COc1ccc2c(c1OC)C(=O)OC2Nc1nc(-c2ccccc2)cs1` (stereo unspecified), 99.6%.
To `Cc1ccc(Cl)cc1NC(=O)CN1CCN(S(=O)(=O)N2CCOCC2)CC1` belongs 93.5%.
To `C=CCNC(=S)N/N=C/c1ccc(C)s1` belongs 110%; to `CCOc1ccccc1NC(=O)COc1ccc(S(=O)(=O)N2CCCC2)cc1`, 128%; to `CC(=O)c1cccc(NC(=O)COc2ccc(S(=O)(=O)N3CCOCC3)cc2)c1`, 120%.
Take `CCOC(=O)c1ccc(NC(=O)Cn2nnc(-c3ccc(C)cc3)n2)cc1`: the percent response (surface receptor) is 12.3% (active) and 4.86% (active).
For `CC(=O)c1ccc(NC(=O)c2ccc3c(Cl)c4c(nc3c2)CCCC4)cc1`, the percent response (surface receptor) is 66.5%.
For `COc1ccc(-c2ccnc(SCC(=O)N3CCOCC3)n2)cc1` the value was 104%.
For `COc1ccc(OC)c(NC(=O)c2sc3nc(C)cc(C)c3c2N)c1` the value was 34.7% (active).
For `Oc1ccc(N=Cc2sc3ccccc3c2Cl)cc1` the value was 101%.
Take `N#Cc1cccc(NC(=O)COC(=O)c2ccccc2C(=O)c2ccc(Cl)c([N+](=O)[O-])c2)c1`: the percent response (surface receptor) is 85.9%.
To `O=S(=O)(Nc1ccc2[nH]ncc2c1)c1ccccc1Cl` belongs 89.6%; to `CSc1ccc(CNC(=O)c2ccc(NC(=O)C3=CSCCO3)cc2)cc1`, 17.5% (active); to `O=C1C(=O)N(CC2COc3ccccc3O2)c2ccccc21` (stereo unspecified), 95.3%.
`OC(CNCc1ccc(Cl)c(Cl)c1)c1ccccc1` (stereo unspecified): the percent response (surface receptor) was 110%.
`CC(CCc1ccccc1)NCC(O)c1cccc([N+](=O)[O-])c1` (stereo unspecified): the percent response (surface receptor) was 119%.
For `COc1cc(C#Cc2ccc3cc(CCCO)oc(=O)c3c2)cc(OC)c1` the value was 68.2%; for `COc1ccc(S(=O)(=O)N2CCCC(C(=O)Nc3ccc(NC(=O)c4ccccn4)cc3)C2)cc1` (stereo unspecified), 44.1% (active).
Regarding `COc1ccc(-n2nc3c(N4CCC(C(=O)NCc5ccccc5)CC4)nnc(C)c3c2C)cc1`, the percent response (surface receptor) is 152%.
To `Cc1ccc(OCC(=O)Nc2ccc(-c3nc4ncccc4o3)cc2)cc1` belongs 38.8% (active) and 23.3% (active); to `Cc1cc(S(=O)(=O)N2CCOCC2)ccc1OCC(=O)Nc1cccc(C(F)(F)F)c1`, 99%; to `CC(=O)Nc1ccc(Nc2c3ccccc3nc3ccccc23)cc1`, 80.8%.
Consider `COc1ccc(OC)c(S(=O)(=O)N(C)CC(=O)N2CCN(c3ccccc3)CC2)c1`, for which the percent response (surface receptor) was 88.9% and 123%.
On to `CSc1ccc(CCNC(=O)C2CCN(c3nnc(-n4cccc4)s3)CC2)cc1`, for which the percent response (surface receptor) was 60.9%.
To `CC(=O)Nc1ccc(CN2CCC(Oc3ccc(C(=O)N4CCCC4)cc3)CC2)cc1` belongs 104%.
